# High-throughput results (PubChem BioAssay)
# HP1b chromo inh – inhibitors of HP1-beta chromodomain binding to methylated histone tails. P83916. AlphaScreen HP1-beta / biotin-H3K9me3 peptide binding. Potency, µM (series often up to 114 µM), for inactives: at the top dose activity change, negative = inhibition, hits mostly inhibitors. hit rate 0.56% among 390,000. AID 540317; note: nearly all actives have a fitted effect of over 70% in size
# Target sequence (P83916 whole entry, looked up): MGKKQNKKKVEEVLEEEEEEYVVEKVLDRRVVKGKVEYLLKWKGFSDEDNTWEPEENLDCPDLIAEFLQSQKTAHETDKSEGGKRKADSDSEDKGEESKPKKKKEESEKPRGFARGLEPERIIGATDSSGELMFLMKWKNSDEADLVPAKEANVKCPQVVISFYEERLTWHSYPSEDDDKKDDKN
#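 Compound inhibition of the preformed complex between 50 nM HP1-beta and 50 nM biotinylated H3K9me3 peptide was read by AlphaScreen. Buffer was PBS pH 7.4 with 0.01% Tween-20. Incubations ran 30 min at room temperature, with 10 ug/mL donor/acceptor beads.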
# Sfp PPTase inh – blocks B. subtilis Sfp PPTase activity; hit rate 3.5% among 310,000; Biochemical Sfp PPTase activity, qHTS; Q9F4F7; Potency, µM, without a hit: largest response in the series, negative = inhibition, usual class: inhibitors;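 note: the enzyme is Sfp with the accession as filed and its product quenches rhodamine fluorescence; 0% = enzyme reaction without inhibitor and -100% = no enzyme wells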
#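 Buffer: 50 mM Hepes-Na pH 7.6, 10 mM MgCl2, 0.01% Nonidet P-40, 0.01% BSA. Enzyme 15 nM, pre-exposed to compound 15 min; substrates then added and fluorescence change tracked over 30 min.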
# L3MBTL1 inh – L3MBTL1 (human) inhibition. Potency, µM (titrated, usually from 57.1 µM), inactives show at the top dose activity, negative = inhibition, most hits filed as inhibitors. Q9Y468. AlphaScreen L3MBTL1–H3K9me1 peptide binding. AID 485360. hit rate 0.66% among 230,000; note: % is set by controls: 0 for no effect and ±100 for the full control effect; nearly all actives have a fitted effect of over 60% in size
#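 AlphaScreen proximity signal between nickel-chelate acceptor and streptavidin donor beads (final 10 ug/mL) reports binding of 50 nM L3MBTL1 to 75 nM biotin-H3 K9me1 peptide; complex incubated with compounds 30 min at room temperature; cefsulodin titration as control.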
# G9a block – G9a (human) methyltransferase inhibition | Q96KQ7 | G9a H3K9 monomethylation, AlphaScreen, 2 h | Potency, µM (titrated, usually from 102 µM), without a hit: at the top dose activity, negative = inhibition, most hits filed as inhibitors | hit rate 8.8% among 350,000 | AID 504332; note: % is set by controls: 0 for no effect and ±100 for the full control effect; nearly all actives have a fitted effect of over 75% in size
# Target sequence (Q96KQ7 913-1193 limits assumed): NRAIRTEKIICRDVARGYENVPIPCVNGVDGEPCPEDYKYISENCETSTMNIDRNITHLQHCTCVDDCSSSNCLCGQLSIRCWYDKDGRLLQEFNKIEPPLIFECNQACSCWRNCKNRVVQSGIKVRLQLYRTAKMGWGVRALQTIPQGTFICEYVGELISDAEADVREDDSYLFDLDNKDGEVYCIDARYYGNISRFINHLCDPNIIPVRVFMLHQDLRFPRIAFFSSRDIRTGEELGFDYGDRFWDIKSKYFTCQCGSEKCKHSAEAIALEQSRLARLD
#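 Step 1: enzyme (final 20 nM) with compound, 15 min RT. Step 2: substrate peptide 500 nM and SAM 20 uM, 2 h RT. Step 3: anti-H3K9me1 antibody and AlphaScreen beads, 10 min, then plate read.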
# JMJD2A Tudor inh – blocks the human JMJD2A Tudor domain; O75164; AlphaScreen JMJD2A-Tudor / H3K4me3 peptide binding; Potency, µM (series often up to 114 µM), inactives show at the highest dose activity change, negative = inhibition, hits mostly inhibitors; hit rate 4.4% among 390,000; note: % is set by controls: 0 for no effect and ±100 for the full control effect; nearly all actives have a fitted effect of over 50% in size
# BAZ2B inh – inhibitors of human BAZ2B bromodomain; AlphaScreen BAZ2B-H3K14Ac peptide displacement; Potency, µM (top dose mostly 114 µM), for inactives: at the top dose activity change, negative = inhibition, usual class: inhibitors; hit rate 4.4% among 360,000; AID 504333; note: % is set by controls: 0 for no effect and ±100 for the full control effect; nearly all actives have a fitted effect of over 60% in size
#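 In this displacement format the biotinylated H3(5-23) peptide acetylated at Lys14 serves as ligand at 50 nM, with BAZ2B at 50 nM in PBS pH 7.4 containing 0.01% Tween-20. Donor and acceptor beads are 10 ug/mL final.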
# Active calls of the source: *; ? = inconclusive; · = no result given; ! = a repeat was not active; [ ] = dose if it differs, or a comment. This is a sample that favours compounds with a hit; in the whole collection about 12% have one here. Calls come from the whole dose curve; as a rule, active = well fitted curve in the direction sought with a large enough effect; inconclusive = small, poorly fitted or top-dose-only effect, or another doubt; inactive = no such curve, though single readings can be large; an effect the other way counts as inactive or inconclusive. Potency is the fitted concentration of half-maximal effect.
SMILES,HP1b chromo inh,Sfp PPTase inh,L3MBTL1 inh,G9a block,JMJD2A Tudor inh,BAZ2B inh
Cc1c(C(=O)O)c(O)cc2c1C(=O)c1c(O)c([C@H]3O[C@H](CO)[C@@H](O)[C@H](O)[C@H]3O)c(O)c(O)c1C2=O,·,?,·,7.1µM*,·,·
CCOC(=O)c1cccc(Nc2cc(-c3ccccc3)ncn2)c1,?,·,·,16µM*,-1%,50µM*
COc1ccc(-n2c(COc3cccc(C)c3)n[nH]c2=S)cc1,18%,13%,1%[2.29 µM],17%[0.501 µM],?,-2%
O=C(/C=C/c1ccc([N+](=O)[O-])cc1)Nc1ncc([N+](=O)[O-])s1,9%,40µM*,-10%,50µM*,-31%,35µM*
O=C1C=CC(=O)N1c1ccc(I)cc1Cl,·,12%,·,12%[12.7 µM],·,1%
Cc1ccc(S(=O)(=O)NNC(=O)c2csnn2)cc1,19%,10%,-1%,?,18µM*,-5%
Fc1ccc(NCc2cccnc2)cc1F,27%,-11%,·,?,79µM*,?
Cc1cc(C(=O)N/N=C\c2cc(C(C)(C)C)c(O)c(C(C)(C)C)c2)n[nH]1,-17%,-6%,·,40µM*,?,-11%
CC(C)C[C@@H](CNCC(=O)[C@H](CC(C)C)NC(=O)c1[nH]cnc1C(=O)N[C@@H](C)CN)NC(=O)c1nc[nH]c1C(=O)N[C@@H](CC(=O)O)C(=O)O,60%,·,·,·,50µM*,·
Cc1cc(NS(=O)(=O)c2ccc(NC(=O)Cc3cccs3)cc2)no1,28%,18%,?,4%[12.7 µM],-15%,-2%
Cc1ccc2c(c1)c1c(c(=O)n(-c3ccccc3)c(=O)n1CC(=O)NCCC1=CCCCC1)n2C,21%,·,·,-5%[59 µM],-11%,-6%
O=C(CSc1n[nH]c(=O)n1C1CC1)N1N=C(c2ccc(Cl)cc2)CC1c1ccco1 (stereo unspecified),2%,4%,·,-3%[12.7 µM],-34%,-34%
Cc1ccc(-n2ncc(C(=O)NCCCN3CCc4ccccc4C3)c2C2CCN(C(=O)OC(C)(C)C)CC2)cc1C,-8%,·,·,-45%[59 µM],?,-12%[57.1 µM]
C=CCc1ccc(OCCOCCNCCOC)c(OC)c1,27%,20%,?,-3%,-22%,-10%
CCOc1cc(CNc2ccc(N3CCCC3)cc2)cc(Cl)c1OC,20µM*,?,?,10µM*,11µM*,13µM*
COc1ccc(C)cc1NC(=O)C1CCN(S(=O)(=O)c2cc(Br)cc3c2N(C(C)=O)CC3)CC1,7%,·,·,-31%[59 µM],-25%,-33%
CCN(CC)CCOC(=O)C1(C2CCCCC2)CCCCC1,11%,8%,-11%,34µM*!,-32%,?
O=C(N/N=C/c1ccc(O)c(Br)c1)c1cc2c(ccc3ccccc32)o1,37%,-3%,·,-2%[0.501 µM],-11%,-6%
O=c1c2c(nc3cc(-c4ccccc4)[nH]n13)CCS2,24%,1%,14%,10%,-18%,2%
COCc1nnc(NC(=O)C2CCN(C(=O)c3ccco3)CC2)s1,-16%,50µM*,·,13µM*,13%,-2%
Cc1nn(-c2ccccc2)nc1C(=O)c1c(C)[nH]n(-c2ccccc2)c1=O,26%,5%,·,·,-19%,2%
CC(C)CC(NC(=O)C1CCCCC1)C(=O)NC(C)c1ccccc1 (stereo unspecified),11%,3%,·,-32%,-14%,-12%
COc1cc(C(=S)N2CCOCC2)ccc1OC(=O)/C=C/c1ccco1,21%,56µM*,·,?,-26%,·
COc1ccc(NS(=O)(=O)c2cccc(C(=O)NCc3ccccn3)c2)cc1,39%,·,0%,22%,-15%,4%
CCCOc1cccc(C(=O)NC(=S)Nc2ccc(N3CCN(C)CC3)cc2)c1,?,3%,-11%,-16%[59 µM],?,-12%
SMILES,HP1b chromo inh,Sfp PPTase inh,L3MBTL1 inh,G9a block,JMJD2A Tudor inh,BAZ2B inh
CC(C)c1ccc(NC(=O)CSc2nc(=O)n(Cc3cccnc3)c3c2CCC3)cc1,28%,·,·,0%[59 µM],-22%,-27%
CCOC(=O)c1c(NC(=O)CSc2ncn[nH]2)sc(C(=O)N(C)C)c1C,12%,·,7%,50µM*,-6%,8%
CN1Cc2c(N3CCOCC3)nc3sc(C(=O)c4ccc(Br)cc4)c(N)c3c2CC1(C)C,?,45µM*,-21%,45µM*,45µM*,35µM*
CCOc1cc(C2NC(=O)N(C)C(C)=C2[N+](=O)[O-])ccc1OC(C)=O (stereo unspecified),37%,-5%,?,-29%,-12%,-8%
COc1ccc(-n2nnc3c(SCC(=O)Nc4ccc5c(c4)OCCO5)ncnc32)cc1,·,13µM*,-5%,4%,·,-3%
CC(C)(C)c1ccc(NC(=O)Nc2ccc(F)cc2)cc1,-10%,14%,6%,-8%,35µM*,2%
CCC(=O)Nc1cc(Cl)ccc1C(=O)O,26%,15%,·,-4%[59 µM],79µM*,?
Cc1nnc(SCC(=O)Nc2ccccc2C(=O)NC2CC2)s1,56%,-1%,-11%,45µM*,3%,11%
COc1ccc(NC(=O)c2c(NCc3cccs3)sc3c2CCC(C)C3)c(OC)c1 (stereo unspecified),-13%,·,·,?,?,?
COc1ccc(Cl)cc1NC(=O)c1cn(C2CCCC2)c(=O)c2c1c1ccccc1n2C,27%,·,·,-25%[59 µM],-16%,-13%
Cc1ccc(-c2noc(CN(C3CCCCC3)S(=O)(=O)c3ccc(F)cc3)n2)cc1,43%,·,·,26%[59 µM],10%,14%
COc1ccc([C@]23Cc4cc(C#N)ccc4C(O2)c2c(cc(C)n(-c4ccccc4)c2=O)O3)cc1,·,8%,·,26%[2.33 µM],·,-9%[22.9 µM]
Cn1c(-c2cc(Br)ccc2O)n[nH]c1=S,?,11%,9%[11.4 µM],0.5µM*,4.5µM*,-33%
COc1cc(OC)cc(-c2nnc(Sc3ccc(C=O)cc3[N+](=O)[O-])o2)c1,·,1%,-11%,25µM*,·,?
Cc1ccc2nc(NC(=O)COC(=O)CSc3nc(C)cc(C)n3)sc2c1,34%,?,-7%,45µM*,-13%,-37%
CC(c1ccccc1)n1c(S(=O)(=O)O)nc2ccccc21 (stereo unspecified),37%,14%,13%,-7%,-28%,2%
CC(=O)N/C(=C/c1ccccc1)C(=O)N1CCCCC1,19%,8%,?,50µM*,-10%,-1%
CCOC(=O)c1c(-c2ccc(C)s2)csc1NC(=O)c1ccco1,·,13%,9%,-9%,·,3%
